# The panel holds about 83,000 compounds, 20% with a hit somewhere; the sample as a whole holds those more often.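 Single-concentration screen, 48 h exposure, 96-well plates. Endpoint: percent growth. Below 10 = active.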 A number with no mark means an inactive call. Active and inactive are the calls of the source.
# Legend:
# Test in all cases: NCI-60 one-dose screen, 48 h (100 = growth as untreated, 0 = no growth, -100 = all killed)
# Conditions in all cases: 10 µM
# [1] = tested on: K-562 leukemia
# [2] = tested on: MDA-MB-231 breast
# [3] = tested on: RXF 393 renal
# [4] = tested on: SF-268 CNS
# [5] = tested on: SF-295 CNS
# [6] = tested on: SF-539 CNS
# [7] = tested on: UACC-257 melanoma
# [8] = tested on: M14 melanoma
# [9] = tested on: HCT-15 colon
# [10] = tested on: MALME-3M melanoma
SMILES,growth [1],growth [2],growth [3],growth [4],growth [5],growth [6],growth [7],growth [8],growth [9],growth [10]
COc1cc(C)ccc1C(=O)c1ccc(C)cc1OC,10%,41.2%,-10.5% (active),43.5%,-39.1% (active),3.62% (active),60.3%,12.4%,36.3%,–
COc1ccc2c(c1)N(CCO)C1=C(C(=O)OC1)C2c1ccc(OC)c(OC)c1 (configuration not stated),19.8%,68%,28.2%,54.3%,7.46% (active),13%,53.7%,36.1%,39.6%,–
COc1ccc(/C=C/C(=O)Nc2ccc(-c3nc4ccc(OC)cc4s3)cc2)cc1,95.7%,111%,112%,116%,106%,102%,111%,106%,111%,–
CC[C@H]1CCC/C=C/[C@@H]2C[C@H](O)C[C@H]2[C@H](O)/C=C/C(=O)O1,10.3%,-88.4% (active),-29.2% (active),8% (active),-1.83% (active),30.9%,-13.6% (active),2.47% (active),8.78% (active),–
O=[N+]([O-])c1ccc(Oc2cccnc2)c([N+](=O)[O-])c1,16.1%,94%,63.9%,97.5%,104%,75.7%,63.6%,84.9%,53.1%,–
O=C1OCC2=C1C(c1cccc(Cl)c1)c1cc3c(cc1N2CCO)OCO3 (configuration not stated),15.4%,31.7%,6.21% (active),46.5%,-4.59% (active),-9.08% (active),61%,11%,18.5%,–
CCN(CC)CCC(=O)Nc1cccc2c1C(=O)c1c(c(O)c3ccccc3c1O)C2=O,23.3%,–,58.4%,56.9%,25.7%,38%,85.6%,70.8%,51.9%,61.6%
CC(C)(C)NC/C(=C\c1ccccc1)C(=O)c1ccccc1,6.24% (active),-23% (active),-66.4% (active),7.36% (active),85.9%,-46.2% (active),-8.37% (active),-30.6% (active),-52.1% (active),–
COc1cc2c(cc1OCCCCCCN1CCN(CC(=O)Nc3ccc(Cl)cc3C(=O)c3ccccc3Cl)CC1)N=CC1CCCN1C2=O (configuration not stated),-62.3% (active),-100% (active),–,-61% (active),-94.9% (active),-95.2% (active),–,-67.4% (active),-100% (active),-92.3% (active)
O=C(Nc1ccncc1)C(=O)c1cn(S(=O)(=O)c2cc(Cl)cc(Cl)c2)c2ccccc12,28.5%,63.6%,75%,94.3%,38.2%,61.7%,69.8%,71.5%,69.5%,–
CCCCCCCCCCCCCCCCN(C(C)c1ccccc1)S(=O)(=O)c1ccc(OC)c(N)c1 (configuration not stated),89.9%,122%,131%,108%,116%,116%,108%,115%,115%,–
Cc1ncc(-c2ccoc2)c(NC2CCCCCC2)n1,106%,108%,113%,98.9%,102%,110%,96.4%,101%,103%,–
Clc1ccccc1N=Cc1ccc2c(c1)OCO2,87.1%,94.4%,106%,107%,102%,112%,104%,103%,100%,–
COc1ccc(/C=C/C(=O)Nc2ccc(-c3nc4ccc(F)cc4s3)cc2)cc1,79.6%,97%,101%,112%,95.5%,111%,94.9%,102%,105%,–
N#Cc1cc(-c2cc3ccccc3o2)oc1N,2.52% (active),-27.1% (active),–,29%,-28.1% (active),-45% (active),–,26.4%,9.98% (active),-5.2% (active)
O=C(Nc1ccc(Cl)c(Cl)c1)Nc1c(Oc2ccc(Cl)c(Cl)c2)ccc(Cl)c1S(=O)(=O)O,9.98% (active),39.5%,-14.3% (active),52.1%,-27.2% (active),4% (active),61.9%,19.3%,39.6%,–
COc1ccc2c(c1)sc1nc(-c3ccccc3)c(-c3ccsc3)n12,13.8%,52.3%,-13.3% (active),54.3%,-20% (active),2.07% (active),39.7%,15.6%,30.5%,–
COc1cc(-c2cc(C(=O)N3CCN(C(=O)c4ccccc4NCc4ccco4)CC3)nc3cc(-c4ccccc4)nn23)cc(OC)c1OC,12.3%,42.9%,6.82% (active),38.6%,49.7%,17.8%,33.6%,23.8%,29.1%,–
COc1ccc2c(c1)N(CCO)C1=C(C(=O)OC1)C2c1cc(OC)c(OC)c(OC)c1 (configuration not stated),15%,-24.4% (active),55.5%,23.9%,-20.6% (active),-6.38% (active),47.4%,11.2%,5.29% (active),–
COc1ccc2c(c1)C(=O)c1c-2c(OCCN(C)C)nc2cc(OC)c(OC)cc12,62%,72.3%,70.4%,41%,21.5%,71.9%,103%,88.8%,76.8%,–
NC(=O)SCC(=O)Nc1ccc(S(N)(=O)=O)cc1,108%,106%,99%,106%,107%,100%,101%,105%,109%,–
COc1cc2c(cc1OCCCN1CCN(c3ncnc4ccccc34)CC1)N=CC1CCCN1C2=O (configuration not stated),-24.8% (active),-34.4% (active),–,10.3%,-20.9% (active),-82.7% (active),–,-46.8% (active),1.25% (active),-71.7% (active)
Cc1cc(C)c2c(n1)sc1c(Nc3ccc(Cl)cc3)ncnc12,46.2%,32.1%,1.12% (active),0.138% (active),10.6%,-49.5% (active),20.3%,-48.3% (active),31%,–
CCN1CCC2(CC1)OC(c1ccccc1)C(c1ccccc1)O2 (configuration not stated),88.2%,122%,109%,108%,111%,116%,116%,112%,106%,–
C=C(C(=O)c1ccccc1)C(NC(C)(C)C)c1ccccc1 (configuration not stated),4.27% (active),-11.3% (active),-56.1% (active),7.85% (active),110%,-24.1% (active),-15.3% (active),-33.6% (active),-48.7% (active),–
CCN(CC)CCOc1nc2cc(OC)c(OC)cc2c2c1-c1ccc(OC)cc1C2=O,69.6%,92.4%,86.2%,44.3%,29.6%,81.9%,101%,85.9%,81.4%,–
CCCCCC(=O)c1ccc(OCCCN2CCN(C(=O)OCC)CC2)cc1,66.4%,99.5%,102%,108%,81.8%,104%,95.6%,103%,85.1%,–
Nc1nccc(Nc2ccccc2)n1,102%,118%,112%,109%,104%,93.5%,95.8%,108%,110%,–
O=C(Nc1ccncc1)C(=O)c1cn(S(=O)(=O)c2cccc(Cl)c2)c2ccccc12,19.8%,87.4%,89.2%,80.9%,55.8%,67.3%,78.1%,47%,49.2%,–
CCc1ccc2c(c1)N(CCO)C1=C(C(=O)OC1)C2c1cc(OC)c(OC)c(OC)c1 (configuration not stated),10.5%,-28% (active),53.4%,21.7%,-28.4% (active),-9.69% (active),50.5%,10.2%,6.93% (active),–

# — PubChem BioAssay (NCI)
